Source: PubChem
The list is not random: actives were taken first. Their share in the collection is about 13%.
USP10 inh: inhibitors of human USP10 deubiquitinase | inhibition, % at 20 µM | hit rate 1.1% among 47,000 | Ubiquitin carboxyl-terminal hydrolase 10 (Homo sapiens), Q14694 | purified USP10, Ub-rhodamine fluorescence, 60 min
USP8 inh: inhibitors of human USP8 deubiquitinase. purified USP8, Ub-rhodamine cleavage fluorescence, 30 min. inhibition, % at 20 µM. hit rate 4.2% among 47,000. AID 1645853, 2021
Target sequence (P40818 whole entry, looked up): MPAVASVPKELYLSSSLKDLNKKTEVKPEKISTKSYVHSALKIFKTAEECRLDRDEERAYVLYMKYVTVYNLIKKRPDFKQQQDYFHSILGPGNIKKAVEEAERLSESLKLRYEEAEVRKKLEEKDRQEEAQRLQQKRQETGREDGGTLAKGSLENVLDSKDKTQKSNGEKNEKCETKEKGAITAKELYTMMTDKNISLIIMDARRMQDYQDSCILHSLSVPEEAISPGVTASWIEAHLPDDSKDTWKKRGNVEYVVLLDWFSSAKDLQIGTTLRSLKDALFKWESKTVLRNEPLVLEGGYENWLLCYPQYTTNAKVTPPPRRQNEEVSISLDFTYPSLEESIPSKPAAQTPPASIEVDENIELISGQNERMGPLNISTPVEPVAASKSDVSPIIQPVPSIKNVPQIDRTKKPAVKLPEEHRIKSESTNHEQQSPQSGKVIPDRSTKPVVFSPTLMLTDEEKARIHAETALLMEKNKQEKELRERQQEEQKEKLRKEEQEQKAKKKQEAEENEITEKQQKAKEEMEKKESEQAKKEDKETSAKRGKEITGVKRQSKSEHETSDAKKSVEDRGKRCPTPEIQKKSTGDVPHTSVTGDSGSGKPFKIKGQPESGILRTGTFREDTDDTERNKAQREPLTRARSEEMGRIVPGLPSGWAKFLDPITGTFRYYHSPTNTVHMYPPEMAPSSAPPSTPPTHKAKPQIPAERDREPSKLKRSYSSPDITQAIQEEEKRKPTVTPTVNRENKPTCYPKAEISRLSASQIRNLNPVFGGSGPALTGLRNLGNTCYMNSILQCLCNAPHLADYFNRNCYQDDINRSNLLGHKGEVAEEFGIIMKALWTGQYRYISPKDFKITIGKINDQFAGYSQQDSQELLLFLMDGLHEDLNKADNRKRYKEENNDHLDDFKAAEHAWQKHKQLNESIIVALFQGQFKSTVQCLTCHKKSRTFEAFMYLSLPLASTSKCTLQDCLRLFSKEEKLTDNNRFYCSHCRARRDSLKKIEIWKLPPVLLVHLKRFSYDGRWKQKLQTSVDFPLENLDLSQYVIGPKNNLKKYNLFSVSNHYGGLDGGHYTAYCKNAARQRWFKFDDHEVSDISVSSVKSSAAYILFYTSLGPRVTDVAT
USP17 block: inhibitors of human USP17 deubiquitinase | Ubiquitin carboxyl-terminal hydrolase 17-like protein 5 (Homo sapiens), A8MUK1 | purified USP17, Ub-rhodamine cleavage fluorescence, 3 h | inhibition, % at 50 µM | hit rate 6.5% among 47,000 | AID 1645855, 2021
USP7 inh: inhibitors of human USP7 deubiquitinase; AID 1645854, 2021; Ubiquitin carboxyl-terminal hydrolase 7 (Homo sapiens), Q93009; hit rate 0.3% among 47,000; inhibition, % at 20 µM; purified USP7, Ub-rhodamine cleavage fluorescence
USP30 inh: inhibitors of human USP30 deubiquitinase; Ubiquitin carboxyl-terminal hydrolase 30 (Homo sapiens), Q70CQ3; purified USP30, Ub-rhodamine cleavage fluorescence; inhibition, % at 25 µM; hit rate 5.3% among 47,000; AID 1645860, 2021
UCHL1 block: inhibitors of human UCHL1 deubiquitinase | Ubiquitin carboxyl-terminal hydrolase isozyme L1 (Homo sapiens), P09936 | purified UCHL1, Ub-rhodamine cleavage fluorescence | inhibition, % at 20 µM | hit rate 0.2% among 47,000
Of the large screens only hits and unclear results are named; the others gave an inactive call. No stated cut-off is given here; in the data, active means inhibition above about 30%; inactive means the rest.

Cc1sc2ncnc(NC(c3ccccc3)c3ccccc3)c2c1C	none
CC(=O)Nc1ccc(C2(C(=O)NCc3ccccc3F)CCC2)cc1	none
CCN(C(=O)Cc1ccccc1OC)c1nc2c(s1)CCc1occc1-2	USP17 block 37
COc1ccc(-c2cc(C(=O)Nc3cccc(C#N)c3)nn2C2CCS(=O)(=O)C2)cc1 (configuration not stated)	USP17 block 39
Oc1cc(OCCN2CCOCC2)ccc1-c1[nH]ncc1-c1ccc(Br)cc1	USP8 inh 76.3 (no result: USP17 block)
COc1ccc(N(CC(=O)Nc2cc(Cl)ccc2OC)S(=O)(=O)c2c(C)nn(C)c2C)cc1	none
Cc1ccc(NC2=NC(c3ccco3)n3c(nc(C)cc3=O)N2)c(C)c1 (configuration not stated)	USP17 block 40, USP30 inh 62
CCC(C)Nc1cc2n(c(=O)n1)CCc1cc(OC)c(OC)cc1-2 (configuration not stated)	none
CC(OC(=O)c1cccc2ccccc12)C(=O)Nc1ccc(Cl)cn1 (configuration not stated)	none
CCn1c(=O)c(NCc2ccc(Cl)cc2)nc2ccncc21	USP17 block 47.8, USP30 inh 34.3
O=C(CCCCCn1c(=O)[nH]c2ccccc2c1=O)NCc1ccccc1Cl	USP30 inh 48
CC(C(=O)NCCc1ccc(S(N)(=O)=O)cc1)n1sc2ccccc2c1=O (configuration not stated)	USP30 inh 38.5
COc1ccc(CCNC(=O)[C@H](C)NC(=O)c2cc3c([nH]c4ccccc43)c(C)n2)cc1	USP17 block 33.9
Cc1cc(=O)n(CC(=O)Nc2cc(F)ccc2C)c(N2CCCC2)n1	none
NS(=O)(=O)c1ccc(C(=O)Nc2cccc(-c3ccc4nncn4n3)c2)cc1	USP8 inh 34
CCOC(=O)N1CCN(C(=O)CNC(=O)c2cc3c(OC)cccc3[nH]2)CC1	none
CC(C)C(NS(=O)(=O)c1ccc2c(c1)OCCO2)C(=O)Nc1cccc(F)c1 (configuration not stated)	USP17 block 44, USP30 inh 39
O=C1C(O)=C(c2ccc(O)cc2)C(=O)C(O)=C1c1ccccc1	USP30 inh 33.1
CSc1nnc(-c2nn(C)c3c2CN(C(=O)c2c(F)cccc2F)CC3)n1C	none
NC(=O)C1CCN(C(=O)c2ccc(-n3cccn3)c(C#Cc3ccccc3)c2)CC1	none
CC(=O)c1ccc(NC(=O)CSc2nc(-c3ccccc3)nc3c2COC(C)(C)C3)cc1	USP10 inh 34
COCCNC(=O)c1c[nH]c2ccc(S(=O)(=O)N(CCCN3CCOCC3)Cc3ccco3)cc2c1=O	none
CCOC(=O)c1cnc2c(cnn2C)c1NCc1cccc(C(F)(F)F)c1	USP8 inh 37, USP30 inh 41
O=C(Nc1cccc(C(=O)NC2CC2)c1)c1ccc2c(c1)CC(c1ccccc1)OC2=O (configuration not stated)	none
CC(C)C(=O)N1CCc2cc(-c3csc(NC(=O)CN4CCCCC4)n3)ccc21	none
CCn1cc(SCC(=O)NCCc2ccc(OC)c(OC)c2)c2ccccc21	none
Cc1noc(-c2cc(=O)n(CC(=O)Nc3ccccc3Cl)c3ccccc23)n1	USP10 inh 34
CC(C)OC(=O)c1cc2c(ccn2-c2ccc(F)cc2)n1CC(=O)N(Cc1ccccc1)c1ccc(F)cc1	none
CC1(C)CC(=O)[C@]2(C)CC[C@]3(C)C(=CC[C@@H]4[C@@]5(C)CC[C@H](O)[C@](C)(CO)[C@@H]5CC[C@]43C)[C@@H]2C1	none
CCOc1ccc(CN2C(=O)c3ccccc3C2C(=O)NCc2ccccc2OC)cc1 (configuration not stated)	USP17 block 40, USP30 inh 33
CC(C)(C)c1cc2nc3c(c(=O)n2[nH]1)CN(Cc1cccnc1)CC3	none
O=C(CC1C=CCC1)NCc1ccc(-c2nc(C3CC3)ncc2-c2ccccn2)cc1 (configuration not stated)	none
N#Cc1cccc(NC(=O)Nc2cccn(Cc3ccccc3F)c2=O)c1	USP10 inh 71, USP8 inh 94, USP17 block 85, UCHL1 block 35
Cc1nn(-c2ccccc2)c(C)c1C(=O)OCC(=O)Nc1cccc(C#N)c1	none
Cc1ccc(NC(=O)c2nnn(-c3ccccc3Br)c2C)cc1C	none
Cn1c(=O)c(C(=O)CN2CCN(c3ccc(O)cc3)CC2)c(N)n(Cc2ccccc2)c1=O	USP8 inh 67, USP17 block 59
Cc1nnc(NC(=O)C2CC(=O)N(CCc3ccc(F)cc3)C2)s1 (configuration not stated)	none
Cc1cccc(-c2noc(-c3nn(-c4cccc(C)c4)ccc3=O)n2)c1	none
